In all, about 5,500 compounds went through this assay and about 2,000 (36%) were called active. Roughly 18% stayed inconclusive and do not appear here. Rule as the data show it: active = normalized growth mostly below about 0.91 (no sharp cut-off); inconclusive = no clear call, values can overlap the other calls; inactive = mostly above about 0.92. Some of the results follow.
Assay: chemical genetic growth profiling, strain panel (AID 1159580);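 also: tested at 20 µM; growth read once vehicle control cultures reached saturation at 30 °C; 1 = growth at the plate median or of vehicle wells; lower values mean less growth of the strain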
Details: growth OD

Measured: normalized growth

O=C(O)c1nc2cc(Cl)c(Cl)cc2[nH]c1=O
inactive: S. cerevisiae deletion strains, locus YJR075W, strain HOC1, stronger effect = lower value 1.07 | S. cerevisiae deletion strains, locus YKL009W, strain mrt4, stronger effect = lower value 0.949 | S. cerevisiae deletion strains, locus YKL068W, stronger effect = lower value 0.981 | S. cerevisiae deletion strains, locus YKL085W, strain MDH1 (second series), stronger effect = lower value 1.02 | S. cerevisiae deletion strains, locus YKL085W, strain MDH1, stronger effect = lower value 1.02 | S. cerevisiae deletion strains, locus YKL160W, strain elf1, stronger effect = lower value 0.996 | S. cerevisiae deletion strains, locus YKL190W, strain CNB1, stronger effect = lower value 0.996 | S. cerevisiae deletion strains, locus YKR001C, strain vps1, stronger effect = lower value 0.983 | S. cerevisiae deletion strains, locus YKR026C, strain gcn3, stronger effect = lower value 1.02 | S. cerevisiae deletion strains, locus YKR091W, strain srl3, stronger effect = lower value 1.01 | S. cerevisiae deletion strains, locus YLL001W, strain dnm1, stronger effect = lower value 1.01 | S. cerevisiae deletion strains, locus YLL026W, stronger effect = lower value 1.01 | S. cerevisiae deletion strains, locus YLL041C, strain sdh2, stronger effect = lower value 1.01 | S. cerevisiae deletion strains, locus YLR027C, strain aat2, stronger effect = lower value 1.01 | S. cerevisiae deletion strains, locus YLR039C, strain RIC1, stronger effect = lower value 1.01 | S. cerevisiae deletion strains, locus YLR058C, strain SHM2, stronger effect = lower value 1 | S. cerevisiae deletion strains, locus YLR102C, strain apc9, stronger effect = lower value 0.987 | S. cerevisiae deletion strains, locus YLR113W, strain HOG1, stronger effect = lower value 0.987 | S. cerevisiae deletion strains, locus YLR221C, strain rsa3, stronger effect = lower value 1 | S. cerevisiae deletion strains, locus YLR258W, strain gsy2, stronger effect = lower value 1.02 | S. cerevisiae deletion strains, locus YLR262C, strain YPT6 (second series), stronger effect = lower value 1.02 | S. cerevisiae deletion strains, locus YLR262C, strain YPT6, stronger effect = lower value 0.981 | S. cerevisiae deletion strains, locus YLR268W, strain sec22, stronger effect = lower value 1 | S. cerevisiae deletion strains, locus YLR320W, strain mms22, stronger effect = lower value 1.02 | S. cerevisiae deletion strains, locus YLR330W, strain CHS5, stronger effect = lower value 0.994 | S. cerevisiae deletion strains, locus YLR342W, strain FKS1 (second series), stronger effect = lower value 1.02 | S. cerevisiae deletion strains, locus YLR342W, strain FKS1, stronger effect = lower value 1.03 | S. cerevisiae deletion strains, locus YLR357W, strain rsc2, stronger effect = lower value 1.01 | S. cerevisiae deletion strains, locus YLR370C, strain arc18, stronger effect = lower value 1.03 | S. cerevisiae deletion strains, locus YLR371W, strain rom2, stronger effect = lower value 0.968 | S. cerevisiae deletion strains, locus YLR384C, strain iki3, stronger effect = lower value 1 | S. cerevisiae deletion strains, locus YLR418C, strain cdc73, stronger effect = lower value 1.05 | S. cerevisiae deletion strains, locus YML016C, strain PPZ1, stronger effect = lower value 0.995 | S. cerevisiae deletion strains, locus YML032C, strain rad52, stronger effect = lower value 0.977 | S. cerevisiae deletion strains, locus YML120C, strain ndi1, stronger effect = lower value 1 | S. cerevisiae deletion strains, locus YML124C, strain tub3, stronger effect = lower value 0.993 | S. cerevisiae deletion strains, locus YMR058W, strain fet3, stronger effect = lower value 1.02 | S. cerevisiae deletion strains, locus YMR078C, strain ctf18, stronger effect = lower value 0.99 | S. cerevisiae deletion strains, locus YMR125W, strain sto1, stronger effect = lower value 1.02 | S. cerevisiae deletion strains, locus YMR129W, stronger effect = lower value 1 | S. cerevisiae deletion strains, locus YMR205C, strain PFK2, stronger effect = lower value 1.04 | S. cerevisiae deletion strains, locus YMR223W, strain ubp8, stronger effect = lower value 0.996 | S. cerevisiae deletion strains, locus YMR231W, strain pep5, stronger effect = lower value 1.02 | S. cerevisiae deletion strains, locus YMR263W, strain SAP30, stronger effect = lower value 1.02 | S. cerevisiae deletion strains, locus YMR307W, strain GAS1, stronger effect = lower value 1.04 | S. cerevisiae deletion strains, locus YNL067W, strain RPL9B, stronger effect = lower value 0.948 | S. cerevisiae deletion strains, locus YNL071W, strain lat1, stronger effect = lower value 1.01 | S. cerevisiae deletion strains, locus YNL128W, strain TEP1, stronger effect = lower value 1.04 | S. cerevisiae deletion strains, locus YNL153C, strain GIM3, stronger effect = lower value 1.03 | S. cerevisiae deletion strains, locus YNL183C, strain NPR1, stronger effect = lower value 0.933 | S. cerevisiae deletion strains, locus YNL209W, strain ssb2, stronger effect = lower value 1.01 | S. cerevisiae deletion strains, locus YNL233W, strain BNI4, stronger effect = lower value 1.03 | S. cerevisiae deletion strains, locus YNL248C, strain rpa49, stronger effect = lower value 0.984 | S. cerevisiae deletion strains, locus YNL250W, strain rad50, stronger effect = lower value 0.988 | S. cerevisiae deletion strains, locus YNL271C, strain bni1, stronger effect = lower value 0.991 | S. cerevisiae deletion strains, locus YNL298W, strain CLA4, stronger effect = lower value 0.993 | S. cerevisiae deletion strains, locus YNL307C, strain MCK1, stronger effect = lower value 1.01 | S. cerevisiae deletion strains, locus YNL322C, strain KRE1 (second series), stronger effect = lower value 1.01 | S. cerevisiae deletion strains, locus YNL322C, strain KRE1, stronger effect = lower value 0.998 | S. cerevisiae deletion strains, locus YNR049C, strain mso1, stronger effect = lower value 1.01 | S. cerevisiae deletion strains, locus YNR052C, strain pop2, stronger effect = lower value 0.982 | S. cerevisiae deletion strains, locus YOL006C, strain TOP1, stronger effect = lower value 1.09 | S. cerevisiae deletion strains, locus YOL012C, strain htz1 0.84 | S. cerevisiae deletion strains, locus YOL147C, strain pex11, stronger effect = lower value 0.998 | S. cerevisiae deletion strains, locus YOR001W, strain rrp6, stronger effect = lower value 0.994 | S. cerevisiae deletion strains, locus YOR061W, strain CKA2, stronger effect = lower value 1 | S. cerevisiae deletion strains, locus YOR069W, strain VPS5, stronger effect = lower value 0.997 | S. cerevisiae deletion strains, locus YOR070C, strain gyp1, stronger effect = lower value 1.01 | S. cerevisiae deletion strains, locus YOR080W, strain dia2, stronger effect = lower value 1.02 | S. cerevisiae deletion strains, locus YOR083W, strain WHI5, stronger effect = lower value 0.981 | S. cerevisiae deletion strains, locus YOR106W, strain vam3, stronger effect = lower value 0.994 | S. cerevisiae deletion strains, locus YOR136W, strain idh2, stronger effect = lower value 0.992 | S. cerevisiae deletion strains, locus YOR144C, strain elg1, stronger effect = lower value 0.993 | S. cerevisiae deletion strains, locus YOR184W, strain ser1, stronger effect = lower value 0.988 | S. cerevisiae deletion strains, locus YOR231W, strain MKK1, stronger effect = lower value 1.01 | S. cerevisiae deletion strains, locus YOR265W, strain rbl2, stronger effect = lower value 0.999 | S. cerevisiae deletion strains, locus YOR270C, strain vph1, stronger effect = lower value 1.05 | S. cerevisiae deletion strains, locus YOR290C, strain snf2, stronger effect = lower value 1 | S. cerevisiae deletion strains, locus YOR316C, strain cot1, stronger effect = lower value 0.987 | S. cerevisiae deletion strains, locus YPL051W, strain arl3, stronger effect = lower value 0.989 | S. cerevisiae deletion strains, locus YPL055C, strain LGE1, stronger effect = lower value 0.981 | S. cerevisiae deletion strains, locus YPL078C, strain atp4, stronger effect = lower value 1 | S. cerevisiae deletion strains, locus YPL106C, strain sse1, stronger effect = lower value 1.02 | S. cerevisiae deletion strains, locus YPL240C, strain hsp82, stronger effect = lower value 1 | S. cerevisiae deletion strains, locus YPL241C, strain CIN2, stronger effect = lower value 0.992 | S. cerevisiae deletion strains, locus YPL256C, strain CLN2, stronger effect = lower value 0.994 | S. cerevisiae deletion strains, locus YPR119W, strain clb2, stronger effect = lower value 0.996 | S. cerevisiae deletion strains, locus YPR141C, strain kar3, stronger effect = lower value 0.99 | S. cerevisiae deletion strains, locus YPR163C, strain tif3, stronger effect = lower value 0.992 | S. cerevisiae deletion strains, locus YPR167C, strain met16, stronger effect = lower value 0.996 | S. cerevisiae deletion strains, strain wtn01, stronger effect = lower value 1.01 | S. cerevisiae strains, strain wild type, stronger effect = lower value 1.01

From PubChem BioAssay AID1159580 (chemical genetic matrix, 2015)
